From PubChem BioAssay
This is a sample that favours compounds with a hit; in the whole collection about 1.2% have one here.
zVAD death inh – inhibitors of zVAD-triggered necroptosis, primary screen, L929 cells; L929 zVAD necroptosis rescue, ATP luminescence, 24 h; with zVAD 60 µM; viability rescue, % at 10 µM; hit rate 0.38% among 220,000;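 active = activation, scaled between plate controls, above about 75%, limit read from the data; inactive = activation under that limit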
EBV gp42 block – Epstein-Barr virus gp42 inhibitors, primary screen, biochemical, uHTS, fluorescence polarization. inhibition, % (tested at 21.74 µM). AID 1085, 2008. Fluorescence polarization binding assay, mP read-out. hit rate 0.42% among 220,000; in the data active = inhibition above about 50%
Target sequence (Q1HVG2 whole entry, looked up): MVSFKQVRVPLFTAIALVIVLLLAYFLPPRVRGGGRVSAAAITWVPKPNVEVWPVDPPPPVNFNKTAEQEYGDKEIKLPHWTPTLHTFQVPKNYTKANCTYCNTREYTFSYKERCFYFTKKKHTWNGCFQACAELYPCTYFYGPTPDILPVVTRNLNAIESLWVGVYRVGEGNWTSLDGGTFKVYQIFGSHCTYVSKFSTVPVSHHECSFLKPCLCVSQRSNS
TNF necrop inh – inhibitors of TNF-alpha triggered necroptosis, primary screen, cell-based, Jurkat FADD-/-, single concentration | hit rate 0.068% among 220,000 | activation (protection from cell death), % at 10 µM | Jurkat FADD-/- TNF necroptosis rescue, ATP luminescence, 24 h; 0 = TNF only, 100 = no-TNF cells;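 active = activation, meaning protection from cell death, of at least 50% relative to plate controls; inactive = activation below 50%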;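 note: necroptosis triggered by 40 ng/mL TNF-alpha added together with compound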
eIF4E-4G inh – eIF4E–eIF4G protein interaction inhibitors, primary screen, biochemical, uHTS, TR-FRET, eIF4GI fragment; TR-FRET eIF4E-eIF4GI(517-606) binding, 2 h; hit rate 0.37% among 220,000; inhibition, % at 21.7 µM;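 active = inhibition above about 30%, limit read from the data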
Of the large screens only hits and unclear results are named; the others gave an inactive call; [ ] = dose if it differs, or a comment.

OCCC1CN(Cc2ccccc2OC2CCCC2)CCN1Cc1ccsc1 (stereo unspecified)	none
CC1CCCCN1C(=S)NC(=O)c1cccs1 (stereo unspecified)	eIF4E-4G inh 92
O=C(O)c1ccc(-n2cccc2/C=C2/NC(=O)N(c3cccc(Cl)c3)C2=O)cc1	eIF4E-4G inh 38
Cn1cccc1/C=N/N1CCN(c2ccccc2)CC1	none
CCOc1ccc(Cn2c3ccc(OC)cc3c3nc4ccccc4nc32)cc1OC	EBV gp42 block 56
COc1ccc(C2c3cc(OC)c(OC)cc3CCN2S(C)(=O)=O)cc1OC (stereo unspecified)	eIF4E-4G inh 42
Nc1nc2c(s1)COc1ccccc1-2	none
Cc1ccc(-n2c(=O)c3c4c(sc3n3c(=S)[nH]nc23)CCC4)cc1	none
NC(=O)NC(=O)COC(=O)c1cccc(NS(=O)(=O)/C=C/c2ccccc2)c1	eIF4E-4G inh 34
CC1CCN(C(=S)NC(=O)c2cccs2)CC1	none
O=C(O)c1ccc(-n2cccc2/C=C2/NC(=O)N(c3ccccc3)C2=O)cc1	none
S=C1NC[C@H](CC2CCCCC2)N1CCCCC1CCCCC1	eIF4E-4G inh 31
O=C(Cc1ccc(Cl)cc1)OCc1nnc(-c2ccccc2)o1	eIF4E-4G inh 88
COc1cccc(CNC(=O)C2CCN(S(=O)(=O)c3ccccc3)CC2)c1	none
CCCN1C(=O)/C(=C\C=C2\N(CC)c3ccccc3C2(C)C)SC1=S	EBV gp42 block active
CS(=O)(=O)Oc1ccccc1/C=C1/N=C(c2ccc(F)cc2)OC1=O	none (no result: zVAD death inh)
N#C/C(=C/c1cccc([N+](=O)[O-])c1)C(=O)Nc1ccccc1O	none
O=C(CSc1nnc(CNc2ccccc2)o1)N1CCc2ccccc21	eIF4E-4G inh 36
C=CCn1c(-c2ccco2)n[nH]c1=S	eIF4E-4G inh 67
COc1cccc(-n2c([S-])c(C(=O)Nc3ccc(S(=O)(=O)N4CCOCC4)cc3)[n+]3cc(C(N)=O)ccc23)c1	none
CCn1c(=O)c2c3c(sc2n2c(=S)[nH]nc12)CCC3	eIF4E-4G inh 52
O=C1S/C(=C/c2ccccc2)C(=O)N1CC(O)Cn1c2ccccc2c2ccccc21 (stereo unspecified)	none
Cc1nn(-c2ccccc2)c(Cl)c1/C=C1\N=C(c2ccccc2)OC1=O	none (no result: EBV gp42 block, eIF4E-4G inh)
CCn1c(N)c(C(=O)NCc2cccnc2)sc1=S	none
O=[N+]([O-])c1ccccc1/C=C/C=N/n1c(-c2ccc(Cl)cc2)n[nH]c1=S	EBV gp42 block 86
CC(C)c1nnc(NC(=O)CCC(=O)Nc2ccc3cn[nH]c3c2)s1	none
O=C(O)/C=C\C(=O)Nc1ccc(F)c(F)c1F	none
CCCCCn1c(N)c(-c2nc3ccccc3o2)c2c([N+](=O)[O-])nn(CC)c(=O)c21	EBV gp42 block 55
COc1ccc(C(=O)NCCn2cc(SCC(=O)Nc3nnc(C)s3)c3ccccc32)cc1	none (no result: zVAD death inh)
COc1ccccc1NS(=O)(=O)c1ccc(N/N=C/C=C/c2ccccc2[N+](=O)[O-])c([N+](=O)[O-])c1	none
Cc1sc2c(c1C)c(=O)nc1scc(C)n12	none (no result: EBV gp42 block, eIF4E-4G inh)
COC(=O)Cn1c2ccc(OC)cc2c2nc3ccccc3nc21	none
O=C1C2C3C=CC(C3=C(c3ccccc3)c3ccccc3)C2C(=O)N1Cc1ccccc1 (stereo unspecified)	EBV gp42 block 63
C[n+]1cccc2ccc3c(c21)OC(N)=C(C#N)C3c1ccccc1 (stereo unspecified)	eIF4E-4G inh 94
C/C(CCc1ccc2c(c1)OCO2)=N\NC(=O)c1ccccc1	none
COc1ccc(-c2noc(CSc3nc(-c4ccccc4)cc(=O)[nH]3)n2)cc1	none
CCCCCCNC(=O)N[C@@H](C(=O)NCCC[C@H]1CN2C(=NC[C@@H]2Cc2ccccc2)N1CCc1cccc(OC)c1)C(C)C	eIF4E-4G inh 41
Cn1c(SCC(=O)Nc2ccc3nc(SCC(=O)NC4CC4)sc3c2)nnc1-c1ccccc1	none
COc1ccccc1NS(=O)(=O)c1ccc(NN=C2CCCC2)c([N+](=O)[O-])c1	eIF4E-4G inh 67[fluorescence artefact?]
CN(c1ncc(C(F)(F)F)cc1Cl)N1C(=O)c2cccc(N)c2C1=O	EBV gp42 block 57
CCC[N+](CC#CCO)(CC#Cc1ccccc1)CCC	eIF4E-4G inh 91
Cc1nnc(NC(=O)CSc2cn(CCNC(=O)c3ccccc3)c3ccccc23)s1	EBV gp42 block 54
NC(=S)N/N=C1\CCOc2ccc(F)cc21	none
S=c1[nH]nc(-c2ccco2)n1/N=C/c1ccccc1Cl	none
COC(=O)n1c(=S)oc2cc(Cl)ccc21	eIF4E-4G inh 61
COc1ccc(CCNC(=O)CCNC(=O)c2ccc(Cl)cc2)cc1OC	none
CN(C)C(=O)OCC1COc2ccccc2O1 (stereo unspecified)	none
NC(=NCc1ccc2c(c1)OCO2)NC(=O)c1ccccc1	eIF4E-4G inh 68
COc1ccc(Br)cc1CN(C)CC(=O)Nc1c(Cl)cccc1Cl	none
CC1=C/C(=C\c2ccc(Br)o2)C(=O)O1	EBV gp42 block 51
CCOC(=O)C1CCN(C(=O)Nc2ccc3nc(-c4ccco4)c(-c4ccco4)nc3c2)CC1	eIF4E-4G inh 44[fluorescence artefact?]
O=C(CSc1ccccn1)N1CCc2ccccc21	none
COC(=O)c1cc(NC(=O)c2ccccc2)c(=O)oc1/C=C/Nc1ccc(Oc2ccccc2)cc1	EBV gp42 block 186
COc1ccccc1NC(=O)/C(C#N)=C/c1cc([N+](=O)[O-])ccc1N1CCCC1	EBV gp42 block 161
COc1ccc(-c2noc(CSc3nc(N)c(-c4ccccc4)c(=O)[nH]3)n2)cc1OC	eIF4E-4G inh 46[fluorescence artefact?]
Cn1c(SCC(=O)Nc2ccc3nc(SCC(=O)N4CCCC4)sc3c2)nnc1-c1ccc(N)cc1	EBV gp42 block 88
COc1ccccc1NC(=O)CC(c1ccc(OC(C)C)cc1)c1ccccc1OC (stereo unspecified)	EBV gp42 block 70
c1ccc(-c2ccnc3nc(N4CCN(c5ccccc5)CC4)nn23)cc1	EBV gp42 block 72
NC(=O)c1ccc(NC(=O)COC(=O)/C=C/c2ccc3c(c2)OCO3)cc1	none
Cc1nn(-c2ccccc2)c(N2CCCC2)c1/C=C1\N=C(c2ccc(F)cc2)OC1=O	EBV gp42 block 82
S=c1[nH]nc(-c2ccccn2)n1/N=C/c1cccs1	none
N#C/C(=C(/O)c1ccc(-c2cccc([N+](=O)[O-])c2)o1)c1nc2ccccc2s1	EBV gp42 block 86
CC(=O)Nc1ccc(S(=O)(=O)NCCSc2ccccn2)cc1	eIF4E-4G inh 47[fluorescence artefact?]
S=c1[nH]nc(-c2ccco2)n1/N=C/c1ccc(Cl)cc1	eIF4E-4G inh 33
